This assay deals with MILI (PIWIL2) piRISC loaded with L1MC piRNA (26 nt). Description: pre-steady-state target cleavage rate (min^-1); guide: L1MC piRNA 5'p-UAACUAAAUACUAUGCAAGCUGUAGG; MIWI and MILI are mouse PIWI proteins and EfPiwi is from a freshwater sponge; tags in brackets are library labels; higher = faster piRNA-guided slicing of the target. A digest of the protocol:
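The pre-steady-state cleavage rate was calculated from a burst-and-steady-state fit. Data came from Cleave-'n-Seq, in which […] transcribed, DNA-blocked target RNA library was mixed with 1 nM active affinity-purified piRISC carrying one synthetic guide, with or without 500 nM GTSF1 partner protein, in HEPES–potassium acetate buffer at 33 °C for 0–8 or 0–960 min. Uncleaved targets were sequenced and normalised to depth and to weakly complementary targets, three trials were pooled, and k3 was capped at 0.0001 min^-1.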

Where [1] appears, read: auxiliary factor: 500 nM mouse GTSF1.
[2] abbreviates: auxiliary factor: none (no GTSF1).

± gives the standard deviation.

Experimental findings from the supplement of paper PMC10338343 are described below.
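Note: 1 nM active piRISC with 0.1 nM target library at 33 °C single turnover.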

With UCCUGGAUGAGCAUGGAUAGUAUUUAGUUA, the “pre-steady-state target cleavage rate” value reads like this: under setting [1], 0.189 ± 0.019; under setting [2], 0.0105 ± 0.0024.

Consider UCCUGGAUGUCGUUGCAUAGUAAAUAGUUA, for which the “pre-steady-state target cleavage rate” value by setting is: under setting [1], 0.0599 ± 0.019; under setting [2], 0.00437 ± 0.0023.

Consider UCCUGGUACAGCAUGCAUACUAUUUAGUUA, for which the “pre-steady-state target cleavage rate” value runs as follows: under setting [1], 0.139 ± 0.031; under setting [2], 0.00694 ± 0.003.

Take UCCUGGAUGUCGUUGCAUAGUACUUUAGUUA: the “pre-steady-state target cleavage rate” value under setting [1] is 0.0156 ± 0.0059 and the “pre-steady-state target cleavage rate” value under setting [2] amounted to 0.00645 ± 0.0028.

Take UCCUGGAUCAGCUAGCAUAGUUUUUAGUUA: the “pre-steady-state target cleavage rate” value runs as follows: under setting [1], 0.0366 ± 0.0073; under setting [2], 0.00382 ± 0.0025.

As to UCCUGGAACAGCAUGCAUAGUUUUUAGUUA, the “pre-steady-state target cleavage rate” value under setting [1] turned out to be 0.0418 ± 0.011 and the “pre-steady-state target cleavage rate” value under setting [2] was 0.00553 ± 0.0023.

Take UCCUGGAUGUGCUUGCAUAGUUUUUAGUAA: the “pre-steady-state target cleavage rate” value turned out to be 0.0109 ± 0.0049 under setting [1] and 0.00391 ± 0.0027 under setting [2].

As to UCCUGGUACAGCAUGGAUAGUAUUUAGUUA, the “pre-steady-state target cleavage rate” value runs as follows: under setting [1], 0.197 ± 0.019; under setting [2], 0.0172 ± 0.0046.

Regarding UCCUGGAUGUCGUUGCAUAGUAUUGAGUUA, the “pre-steady-state target cleavage rate” value under setting [1] amounted to 0.0312 ± 0.011 and the “pre-steady-state target cleavage rate” value under setting [2] turned out to be 0.00363 ± 0.0032.

Consider UCCUGGAUGUCGAUGCAUAGUAUUUAGUA, for which the “pre-steady-state target cleavage rate” value under setting [1] came to 0.0708 ± 0.011 and the “pre-steady-state target cleavage rate” value under setting [2] turned out to be 0.00401 ± 0.0022.

As to UCCUCCUACAGCUUGCUAUGUAUUUAGUUA, the “pre-steady-state target cleavage rate” value runs as follows: under setting [1], 0.0502 ± 0.011; under setting [2], 0.00506 ± 0.0018.

Take UCCUGGUACAGCUUGCAUAUGUAUUUAGUUA: the “pre-steady-state target cleavage rate” value by setting is: under setting [1], 0.00566 ± 0.0049; under setting [2], 0.00451 ± 0.0033.

As to UCCUGGAUGUCGUUGCAUAGUAUUUAGUGA, the “pre-steady-state target cleavage rate” value reads like this: under setting [1], 0.193 ± 0.034; under setting [2], 0.00426 ± 0.0027.

UCCUGGAUGUGCUUGCAUAGUAGUUAGUUA: the “pre-steady-state target cleavage rate” value stood at 0.0647 ± 0.01 under setting [1] and 0.0055 ± 0.0027 under setting [2].

For the sequence UCCUGCUACUGCUUGCAUAGUAUUUAGUUA, the “pre-steady-state target cleavage rate” value by setting is: under setting [1], 0.234 ± 0.025; under setting [2], 0.00705 ± 0.0018.

In the case of UCCUGGUACAGCUUCGUUAGUAUUUAGUUA, the “pre-steady-state target cleavage rate” value under setting [1] worked out at 0.128 ± 0.013 and the “pre-steady-state target cleavage rate” value under setting [2] was 0.00406 ± 0.0022.

In the case of UCCUGGAUCAGCUUGCAUAGUUUUUUGUUA, the “pre-steady-state target cleavage rate” value under setting [1] turned out to be 0.0453 ± 0.011 and the “pre-steady-state target cleavage rate” value under setting [2] was 0.00417 ± 0.0027.

On to UCCUCGUACAGCUUGCAUAGUAAUUAGUUA, for which the “pre-steady-state target cleavage rate” value runs as follows: under setting [1], 0.283 ± 0.017; under setting [2], 0.00698 ± 0.0019.

As to UCCUGGAUGAGCUUGCAUAGUAUAAUGUUA, the “pre-steady-state target cleavage rate” value is, setting by setting: under setting [1], 0.229 ± 0.061; under setting [2], 0.00329 ± 0.0028.

For the sequence UCCUGGAUGAGGUUGGAUAGUAUUUAGUUA, the “pre-steady-state target cleavage rate” value by setting is: under setting [1], 0.132 ± 0.021; under setting [2], 0.00824 ± 0.0025.

For UCCUGGAACAGCUUGCUAUGUAUUUAGUUA, the “pre-steady-state target cleavage rate” value runs as follows: under setting [1], 0.0569 ± 0.017; under setting [2], 0.00412 ± 0.0022.

As for UCCUGGAUGUGCUUGCAUAGUAUUAUAGUUA, the “pre-steady-state target cleavage rate” value is 0.15 ± 0.025 under setting [1] and 0.006 ± 0.0028 under setting [2].

UCCUGGAACGCUUGCAUAGUAUUUAGUUA: the “pre-steady-state target cleavage rate” value came out at 0.239 ± 0.015 under setting [1] and 0.00644 ± 0.0019 under setting [2].

For the sequence UCCUGGAUGUCGUUGCAUAGUAUAAAGUUA, the “pre-steady-state target cleavage rate” value under setting [1] is 0.0728 ± 0.018 and the “pre-steady-state target cleavage rate” value under setting [2] stood at 0.00407 ± 0.0022.

In the case of UCCUGGAUGUCGUUGCAUAGUAAUUAGUUA, the “pre-steady-state target cleavage rate” value by setting is: under setting [1], 0.116 ± 0.022; under setting [2], 0.00563 ± 0.002.

Take UCCUGGAACUGCUUGCAUAGUAUUUACUUA: the “pre-steady-state target cleavage rate” value under setting [1] stood at 0.0984 ± 0.027 and the “pre-steady-state target cleavage rate” value under setting [2] was found to be 0.00292 ± 0.0023.

Consider UCCUGGAUGAGCUUGGAAAGUAUUUAGUUA, for which the “pre-steady-state target cleavage rate” value is 0.0843 ± 0.011 under setting [1] and 0.00571 ± 0.0018 under setting [2].

With UCCUGCUAACAGCUUGCAUAGUAUUUAGUUA, the “pre-steady-state target cleavage rate” value under setting [1] came out at 0.307 ± 0.033 and the “pre-steady-state target cleavage rate” value under setting [2] was 0.00599 ± 0.0032.

Consider UCCUGGAUGUGCUUGCAAAGUAUUUAGUUA, for which the “pre-steady-state target cleavage rate” value was 0.0492 ± 0.011 under setting [1] and 0.00756 ± 0.0024 under setting [2].

Regarding UCCUGGAUGUGCAUGCUUAGUAUUUAGUUA, the “pre-steady-state target cleavage rate” value runs as follows: under setting [1], 0.0349 ± 0.011; under setting [2], 0.0103 ± 0.0032.

For the sequence UCCUGGAUGUCGUUGGAUACUAUUUAGUUA, the “pre-steady-state target cleavage rate” value reads like this: under setting [1], less than 0.0001; under setting [2], less than 0.0001.

For UCCUGGAUGUCGAAGCAUAGUAUCUAGUUA, the “pre-steady-state target cleavage rate” value is 0.0263 ± 0.0077 under setting [1] and 0.00418 ± 0.0019 under setting [2].

Take UCCUGGUACAGCUUCCAAAGUAUUUAGUUA: the “pre-steady-state target cleavage rate” value is, setting by setting: under setting [1], 0.138 ± 0.028; under setting [2], 0.00693 ± 0.0027.
